Measurements as given in the supplement of paper PMC11732987, “Enantioselective OTUD7B fragment discovery through chemoproteomics screening and high-throughput optimisation” (Communications Chemistry, 2025).

Legend:
Experiment in all cases: log2 ratio of Biotin-Ahx-Ub-VS probe labelling (fragment/DMSO); higher = less target engagement (more negative = stronger competition), active = hit call of the paper (q ≤ 0.05, log2 ratio ≤ -1)
Details in all cases: compound concentration: 200 uM; treatment time: 3 h
[1] = biological target: USP34 (UniProt Q70CQ2)
Chain of USP34 (Q70CQ2 whole entry, the tested form may be a part): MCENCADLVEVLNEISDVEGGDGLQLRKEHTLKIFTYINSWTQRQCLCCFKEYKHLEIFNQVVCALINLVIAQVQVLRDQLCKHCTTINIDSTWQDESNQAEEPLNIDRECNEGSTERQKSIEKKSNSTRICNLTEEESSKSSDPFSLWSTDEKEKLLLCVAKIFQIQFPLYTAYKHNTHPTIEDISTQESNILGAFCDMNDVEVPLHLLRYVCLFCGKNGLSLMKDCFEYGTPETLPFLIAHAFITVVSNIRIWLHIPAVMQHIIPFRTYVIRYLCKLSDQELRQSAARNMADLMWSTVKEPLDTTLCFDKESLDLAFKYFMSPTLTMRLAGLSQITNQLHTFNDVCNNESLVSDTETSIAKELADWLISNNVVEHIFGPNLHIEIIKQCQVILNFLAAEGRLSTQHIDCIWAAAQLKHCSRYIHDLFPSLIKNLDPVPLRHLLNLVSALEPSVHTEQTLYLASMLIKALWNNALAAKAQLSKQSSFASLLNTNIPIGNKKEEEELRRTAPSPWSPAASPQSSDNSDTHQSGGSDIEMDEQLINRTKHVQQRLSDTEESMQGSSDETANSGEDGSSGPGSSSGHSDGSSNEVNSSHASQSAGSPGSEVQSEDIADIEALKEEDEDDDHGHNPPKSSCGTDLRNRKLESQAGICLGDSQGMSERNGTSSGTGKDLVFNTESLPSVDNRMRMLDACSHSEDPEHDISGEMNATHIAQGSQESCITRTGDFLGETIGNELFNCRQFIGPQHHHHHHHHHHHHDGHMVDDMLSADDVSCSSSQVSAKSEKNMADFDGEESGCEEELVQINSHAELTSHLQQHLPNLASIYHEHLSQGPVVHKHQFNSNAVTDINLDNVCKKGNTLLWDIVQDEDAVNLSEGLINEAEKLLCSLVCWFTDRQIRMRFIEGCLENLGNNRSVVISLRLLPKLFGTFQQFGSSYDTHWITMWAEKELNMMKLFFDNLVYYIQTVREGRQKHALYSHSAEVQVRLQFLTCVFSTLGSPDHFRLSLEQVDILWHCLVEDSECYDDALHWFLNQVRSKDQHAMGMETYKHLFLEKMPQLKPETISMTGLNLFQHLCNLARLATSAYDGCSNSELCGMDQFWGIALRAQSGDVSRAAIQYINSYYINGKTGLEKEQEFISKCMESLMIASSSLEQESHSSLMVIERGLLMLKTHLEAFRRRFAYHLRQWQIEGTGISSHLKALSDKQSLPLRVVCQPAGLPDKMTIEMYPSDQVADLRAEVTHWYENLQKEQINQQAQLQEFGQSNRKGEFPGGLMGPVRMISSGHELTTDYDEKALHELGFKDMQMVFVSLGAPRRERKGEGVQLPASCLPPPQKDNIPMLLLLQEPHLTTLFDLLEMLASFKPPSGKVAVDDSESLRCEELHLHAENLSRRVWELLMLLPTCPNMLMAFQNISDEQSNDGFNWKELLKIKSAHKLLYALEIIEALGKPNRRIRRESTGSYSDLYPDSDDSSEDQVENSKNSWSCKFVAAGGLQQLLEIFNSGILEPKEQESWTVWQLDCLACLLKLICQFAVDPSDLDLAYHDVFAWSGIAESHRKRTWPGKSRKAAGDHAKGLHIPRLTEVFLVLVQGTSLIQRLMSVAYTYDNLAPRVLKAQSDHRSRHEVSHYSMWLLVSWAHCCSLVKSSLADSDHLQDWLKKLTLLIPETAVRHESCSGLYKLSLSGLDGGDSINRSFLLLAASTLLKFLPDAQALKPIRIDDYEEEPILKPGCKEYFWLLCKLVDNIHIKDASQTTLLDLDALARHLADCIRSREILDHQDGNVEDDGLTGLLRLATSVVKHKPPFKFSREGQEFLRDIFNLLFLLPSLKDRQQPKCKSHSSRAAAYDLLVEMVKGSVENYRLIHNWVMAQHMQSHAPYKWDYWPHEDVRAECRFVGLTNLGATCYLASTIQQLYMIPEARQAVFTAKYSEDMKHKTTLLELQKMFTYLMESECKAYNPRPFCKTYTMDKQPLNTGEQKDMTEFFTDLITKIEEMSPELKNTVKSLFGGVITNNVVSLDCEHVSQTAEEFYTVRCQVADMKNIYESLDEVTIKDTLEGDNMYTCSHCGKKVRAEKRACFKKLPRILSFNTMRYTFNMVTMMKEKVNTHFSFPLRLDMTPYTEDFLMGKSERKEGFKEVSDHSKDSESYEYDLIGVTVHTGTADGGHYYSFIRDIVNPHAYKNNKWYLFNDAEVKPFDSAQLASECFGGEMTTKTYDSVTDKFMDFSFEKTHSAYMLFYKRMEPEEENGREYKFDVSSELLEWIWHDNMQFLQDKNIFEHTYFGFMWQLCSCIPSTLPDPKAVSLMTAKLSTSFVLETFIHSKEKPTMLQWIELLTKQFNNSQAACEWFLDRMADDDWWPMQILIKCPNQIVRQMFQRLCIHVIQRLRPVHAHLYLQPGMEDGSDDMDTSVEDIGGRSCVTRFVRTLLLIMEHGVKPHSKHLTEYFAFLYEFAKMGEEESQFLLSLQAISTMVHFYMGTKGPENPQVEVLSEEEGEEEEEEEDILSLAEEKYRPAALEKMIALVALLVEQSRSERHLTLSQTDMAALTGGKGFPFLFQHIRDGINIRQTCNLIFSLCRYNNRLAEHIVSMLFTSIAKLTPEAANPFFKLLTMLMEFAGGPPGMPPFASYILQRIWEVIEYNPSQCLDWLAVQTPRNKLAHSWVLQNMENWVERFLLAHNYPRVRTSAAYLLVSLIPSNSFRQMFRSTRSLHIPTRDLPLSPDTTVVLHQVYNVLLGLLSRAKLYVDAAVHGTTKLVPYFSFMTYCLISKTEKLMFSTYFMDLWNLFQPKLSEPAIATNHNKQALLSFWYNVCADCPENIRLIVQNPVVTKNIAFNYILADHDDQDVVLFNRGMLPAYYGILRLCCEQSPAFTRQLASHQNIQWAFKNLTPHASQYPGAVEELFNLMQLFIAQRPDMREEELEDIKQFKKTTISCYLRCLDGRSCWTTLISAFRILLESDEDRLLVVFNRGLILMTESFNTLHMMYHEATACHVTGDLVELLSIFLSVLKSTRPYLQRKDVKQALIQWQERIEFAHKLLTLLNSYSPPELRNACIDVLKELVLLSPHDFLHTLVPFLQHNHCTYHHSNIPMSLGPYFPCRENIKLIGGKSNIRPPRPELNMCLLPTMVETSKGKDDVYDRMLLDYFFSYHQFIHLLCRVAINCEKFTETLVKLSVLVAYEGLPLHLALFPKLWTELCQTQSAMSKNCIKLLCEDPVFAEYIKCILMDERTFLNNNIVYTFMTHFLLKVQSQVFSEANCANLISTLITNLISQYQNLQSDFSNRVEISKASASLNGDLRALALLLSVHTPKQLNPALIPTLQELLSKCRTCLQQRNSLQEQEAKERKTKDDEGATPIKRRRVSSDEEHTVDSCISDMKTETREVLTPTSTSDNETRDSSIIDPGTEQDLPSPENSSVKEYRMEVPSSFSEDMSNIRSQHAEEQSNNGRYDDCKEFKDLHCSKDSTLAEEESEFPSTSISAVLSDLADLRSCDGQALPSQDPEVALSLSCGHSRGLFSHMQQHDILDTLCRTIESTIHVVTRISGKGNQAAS
Procedure, shortened: (§1)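 Labelling with Biotin-Ahx-Ub-VS (0.5 µM final, 1 h) followed a 3 h triplicate treatment of HEK293T lysate (495 µg per sample, Tris/CHAPS/IGEPAL buffer with protease inhibitors) with fragment at 200 µM or vehicle. Labelled DUBs were NeutrAvidin-enriched, digested with LysC and trypsin, and run by diaPASEF LC-MS/MS. The values, average log2 fragment/vehicle ratios by unpaired t-test, come from global-median-normalised Spectronaut label-free quantities. Proteins with ≥2 unique peptides were used.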

[2] = biological target: T1, USP36 (UniProt Q9P275)
T1 sequence (whole entry): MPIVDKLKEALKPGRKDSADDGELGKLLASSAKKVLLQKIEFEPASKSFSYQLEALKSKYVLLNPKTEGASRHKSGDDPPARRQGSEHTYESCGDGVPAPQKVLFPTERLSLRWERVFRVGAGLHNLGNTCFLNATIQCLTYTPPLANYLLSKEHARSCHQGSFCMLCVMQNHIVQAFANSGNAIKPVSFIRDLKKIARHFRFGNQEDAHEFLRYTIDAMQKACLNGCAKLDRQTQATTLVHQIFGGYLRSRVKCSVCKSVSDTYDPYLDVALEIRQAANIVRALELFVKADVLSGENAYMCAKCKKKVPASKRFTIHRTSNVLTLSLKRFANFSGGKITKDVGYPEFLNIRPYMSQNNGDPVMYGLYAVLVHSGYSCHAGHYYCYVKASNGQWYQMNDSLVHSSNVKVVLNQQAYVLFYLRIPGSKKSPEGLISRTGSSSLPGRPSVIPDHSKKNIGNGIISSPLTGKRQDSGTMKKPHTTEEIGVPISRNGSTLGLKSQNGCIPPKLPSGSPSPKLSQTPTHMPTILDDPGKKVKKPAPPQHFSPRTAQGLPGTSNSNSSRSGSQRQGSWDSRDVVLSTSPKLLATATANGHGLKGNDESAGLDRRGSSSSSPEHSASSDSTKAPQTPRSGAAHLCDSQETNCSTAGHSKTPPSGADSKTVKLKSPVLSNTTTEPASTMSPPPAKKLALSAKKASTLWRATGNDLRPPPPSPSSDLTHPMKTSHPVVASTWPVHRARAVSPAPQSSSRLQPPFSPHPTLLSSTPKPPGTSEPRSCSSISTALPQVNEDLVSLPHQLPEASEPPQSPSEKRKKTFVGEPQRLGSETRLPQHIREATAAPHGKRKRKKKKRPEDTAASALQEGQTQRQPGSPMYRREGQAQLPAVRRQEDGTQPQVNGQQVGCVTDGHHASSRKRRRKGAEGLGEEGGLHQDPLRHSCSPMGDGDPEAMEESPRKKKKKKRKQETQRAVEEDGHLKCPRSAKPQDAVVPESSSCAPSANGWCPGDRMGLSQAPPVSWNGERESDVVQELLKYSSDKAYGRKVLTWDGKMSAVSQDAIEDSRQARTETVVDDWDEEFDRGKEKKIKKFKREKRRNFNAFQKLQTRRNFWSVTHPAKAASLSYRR
Procedure, shortened: as §1

[3] = biological target: T2, USP38 (UniProt Q8NB14)
T2 sequence (whole entry): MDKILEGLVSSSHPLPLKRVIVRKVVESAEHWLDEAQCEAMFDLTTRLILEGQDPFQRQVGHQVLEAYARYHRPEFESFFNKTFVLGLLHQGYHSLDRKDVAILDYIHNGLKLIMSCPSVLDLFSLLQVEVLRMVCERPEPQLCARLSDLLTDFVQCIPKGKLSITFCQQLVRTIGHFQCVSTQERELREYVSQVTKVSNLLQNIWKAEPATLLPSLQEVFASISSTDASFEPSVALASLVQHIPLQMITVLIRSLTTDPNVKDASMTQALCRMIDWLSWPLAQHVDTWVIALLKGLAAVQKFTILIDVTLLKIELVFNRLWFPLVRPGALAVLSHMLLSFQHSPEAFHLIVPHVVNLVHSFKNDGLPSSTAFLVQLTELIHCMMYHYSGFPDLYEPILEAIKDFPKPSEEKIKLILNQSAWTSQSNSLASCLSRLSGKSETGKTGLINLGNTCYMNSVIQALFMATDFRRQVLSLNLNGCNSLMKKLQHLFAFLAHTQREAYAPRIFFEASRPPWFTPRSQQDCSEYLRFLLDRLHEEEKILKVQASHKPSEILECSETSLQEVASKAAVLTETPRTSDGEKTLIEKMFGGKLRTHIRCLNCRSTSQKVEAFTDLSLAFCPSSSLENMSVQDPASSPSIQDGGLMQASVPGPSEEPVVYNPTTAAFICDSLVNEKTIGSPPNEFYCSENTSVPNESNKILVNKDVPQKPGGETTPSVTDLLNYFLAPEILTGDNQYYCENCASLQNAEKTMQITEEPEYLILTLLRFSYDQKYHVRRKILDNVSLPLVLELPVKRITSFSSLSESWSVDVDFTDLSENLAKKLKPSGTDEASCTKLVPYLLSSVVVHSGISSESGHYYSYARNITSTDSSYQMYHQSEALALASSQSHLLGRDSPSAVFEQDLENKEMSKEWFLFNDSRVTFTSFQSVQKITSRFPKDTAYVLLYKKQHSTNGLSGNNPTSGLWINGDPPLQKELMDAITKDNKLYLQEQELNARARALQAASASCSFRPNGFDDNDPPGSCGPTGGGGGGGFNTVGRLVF
Procedure, shortened: as §1

[4] = biological target: T3, USP39 (UniProt Q53GS9)
T3 sequence (whole entry): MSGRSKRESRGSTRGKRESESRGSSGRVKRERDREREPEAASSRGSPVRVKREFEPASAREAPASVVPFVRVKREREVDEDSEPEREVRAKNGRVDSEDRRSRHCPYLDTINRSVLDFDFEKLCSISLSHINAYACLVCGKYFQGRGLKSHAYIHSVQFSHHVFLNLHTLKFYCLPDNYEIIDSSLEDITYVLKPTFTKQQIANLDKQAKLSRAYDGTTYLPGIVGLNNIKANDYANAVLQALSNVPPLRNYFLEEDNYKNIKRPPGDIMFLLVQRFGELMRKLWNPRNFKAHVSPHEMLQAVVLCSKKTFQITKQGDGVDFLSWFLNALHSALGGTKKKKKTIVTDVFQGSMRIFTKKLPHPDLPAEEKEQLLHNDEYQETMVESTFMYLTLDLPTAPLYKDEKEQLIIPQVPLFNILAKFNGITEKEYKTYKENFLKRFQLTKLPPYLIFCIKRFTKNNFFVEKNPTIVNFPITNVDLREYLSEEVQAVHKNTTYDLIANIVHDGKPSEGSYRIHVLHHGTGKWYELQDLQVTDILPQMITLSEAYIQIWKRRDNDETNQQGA
Procedure, shortened: as §1

[5] = biological target: T4, USP4 (UniProt Q13107)
T4 sequence (whole entry): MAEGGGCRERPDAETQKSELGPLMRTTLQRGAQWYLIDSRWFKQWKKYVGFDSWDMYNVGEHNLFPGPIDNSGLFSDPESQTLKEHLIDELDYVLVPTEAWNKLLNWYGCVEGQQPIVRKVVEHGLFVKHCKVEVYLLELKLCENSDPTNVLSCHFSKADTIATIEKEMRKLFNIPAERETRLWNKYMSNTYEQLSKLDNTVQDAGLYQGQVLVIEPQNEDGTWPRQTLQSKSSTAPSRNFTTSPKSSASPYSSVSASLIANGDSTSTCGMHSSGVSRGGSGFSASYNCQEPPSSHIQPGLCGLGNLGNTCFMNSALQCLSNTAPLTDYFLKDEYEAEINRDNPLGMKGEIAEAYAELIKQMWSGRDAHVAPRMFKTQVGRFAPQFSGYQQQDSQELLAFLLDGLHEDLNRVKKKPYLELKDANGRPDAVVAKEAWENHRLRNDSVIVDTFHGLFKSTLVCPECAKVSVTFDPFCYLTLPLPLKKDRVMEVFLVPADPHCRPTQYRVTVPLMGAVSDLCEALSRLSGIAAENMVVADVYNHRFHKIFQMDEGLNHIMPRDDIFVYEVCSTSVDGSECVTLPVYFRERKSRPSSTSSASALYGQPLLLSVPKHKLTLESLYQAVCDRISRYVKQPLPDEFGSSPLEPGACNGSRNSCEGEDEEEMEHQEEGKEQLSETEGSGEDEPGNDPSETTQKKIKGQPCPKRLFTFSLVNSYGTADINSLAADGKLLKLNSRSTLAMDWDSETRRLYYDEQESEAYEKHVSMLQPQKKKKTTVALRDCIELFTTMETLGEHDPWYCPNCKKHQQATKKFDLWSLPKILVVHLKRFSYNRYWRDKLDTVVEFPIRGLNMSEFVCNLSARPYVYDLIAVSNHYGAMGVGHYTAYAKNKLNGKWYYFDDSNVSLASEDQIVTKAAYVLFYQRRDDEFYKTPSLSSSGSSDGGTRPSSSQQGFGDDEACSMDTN
Procedure, shortened: as §1

Measured: log2 ratio of Biotin-Ahx-Ub-VS probe labelling

Cc1cccc(NC(=O)CCl)c1C
inactive: [1] -0.304 | [2] -0.363 | [3] -0.389 | [4] -0.513 | [5] -0.269
